Several values for one entry are separate records, joined by “and”; a condition that tells them apart may be missing. Identical values can stand only once. Records with an inconclusive call do not appear. Some compounds were tested as several samples or in several runs, with calls that do not always agree. Activity calls are given as the source filed them. The calls were made as follows, unless noted: active = hit-call score of the fitted dose curve at least 0.9, where 1 is the maximum; inactive = score below 0.9.
Legend:
[1] = ATG_PBREM_CIS: Attagene CIS-FACTORIAL HepG2 Assay for human Phenobarbital-responsive Enhancer Module (PBREM) (AID 2282955); conditions: HepG2 PBREM cis-reporter, Attagene multiplexed transcription; actives raise or lower the signal
Summary of the method: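 Transfected liver-derived HepG2 cells exposed 24 h; PBREM reporter transcript quantified via RT-PCR and capillary electrophoresis, with activity in either direction referenced to DMSO.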

[2] = ATG_PXRE_CIS: Attagene CIS-FACTORIAL HepG2 Assay for human Pregnane X Receptor Element (PXRE) (AID 2282957); conditions: HepG2 Attagene CIS-FACTORIAL PXRE reporter, mRNA; actives raise or lower the signal
Summary of the method: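 Reporter transcripts under endogenous PXR-responsive cis-regulation quantified from total RNA of transfected HepG2 cells 24 h post-dosing, via RT-PCR with fluorescent primer extension and capillary electrophoresis. Gain or loss of signal fitted against DMSO baseline.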

[3] = ATG_PPRE_CIS: Attagene CIS-FACTORIAL HepG2 Assay for human Peroxisome Proliferator-activated Response Element (PPRE) (AID 2282958); conditions: HepG2 PPRE cis-element reporter, Attagene transcription factor profiling; actives raise or lower the signal
Summary of the method: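 Measured endpoint: PPRE-controlled reporter mRNA, detected by RT-PCR and capillary electrophoresis fluorescence, from transiently transfected HepG2 cells 24 h after dosing. Curves fitted in both directions using DMSO baseline.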

[4] = ATG_Sox_CIS: Attagene CIS-FACTORIAL HepG2 Assay for human SRY-box transcription factor (SOX) (AID 2282960); conditions: HepG2 Attagene cis-factorial SOX reporter, mRNA; actives raise or lower the signal
Summary of the method: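 Gain- or loss-of-signal endpoint, fitted bidirectionally with DMSO as negative control. Based on reporter mRNA from transfected HepG2 cells harvested 24 h post-treatment and quantified via RT-PCR and capillary electrophoresis.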

[5] = target: Transcription factor Sp1 (Homo sapiens) (UniProt P08047); assay: ATG_Sp1_CIS: Attagene CIS-FACTORIAL HepG2 Assay for human Specificity Protein 1 (Sp1) (AID 2282961); conditions: HepG2 Sp1 cis-reporter transcription, actives raise or lower the signal
Summary of the method: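 Endpoint reflects endogenous Sp1 transcriptional activity, not an exogenous fusion protein: HepG2 cells with transfected cis-regulated reporters, 24 h dosing, RT-PCR/capillary electrophoresis mRNA read-out, DMSO-normalised bidirectional fit.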

[6] = ATG_SREBP_CIS: Attagene CIS-FACTORIAL HepG2 Assay for human Sterol Regulatory Element Binding (SREBP) (AID 2282962); conditions: HepG2 Attagene cis-factorial SREBP reporter, mRNA; actives raise or lower the signal
Summary of the method: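 Values derive from bidirectional curve fitting with DMSO as baseline. The underlying measurement is reporter mRNA from cis-element-regulated units in transiently transfected HepG2, quantified by RT-PCR and capillary electrophoresis after 24 h exposure.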

[7] = target: Signal transducer and activator of transcription 3 (Homo sapiens) (UniProt P40763); assay: ATG_STAT3_CIS: Attagene CIS-FACTORIAL HepG2 Assay for human Signal Transducer and Activator of Transcription 3 (STAT3) (AID 2282963); conditions: HepG2, Attagene cis-factorial STAT3 reporter transcription; actives raise or lower the signal
Summary of the method: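 Readout: fluorescent reporter mRNA fragments resolved by capillary electrophoresis. Setup: HepG2 transfected with MRTUs reporting endogenous transcription-factor activity, dosed 24 h. Gain or loss of signal fitted bidirectionally against DMSO control.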

[8] = ATG_TA_CIS: Attagene CIS-FACTORIAL HepG2 Assay for human TA Basal Promoter (AID 2282964); conditions: HepG2 Attagene CIS-factorial TA basal promoter reporter; actives raise or lower the signal
Summary of the method: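 Transfected HepG2, 24 h compound exposure; RNA → RT-PCR → FAM primer extension → HpaI cut → CE fluorescence. Gain/loss-of-signal fitted against DMSO negative control. Background-control readout.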

[9] = ATG_TCF_b_cat_CIS: Attagene CIS-FACTORIAL HepG2 Assay for human T-Cell-Factor with beta-catenin (TCF/b-cat) (AID 2282965); conditions: HepG2 TCF/beta-catenin cis-reporter transcription, actives raise or lower the signal
Summary of the method: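 HepG2, transient MRTU transfection, cis-element-driven reporters (endogenous TFs). 24 h compound exposure. Readout: reporter mRNA by RT-PCR + 6-FAM primer extension, HpaI digest, capillary electrophoresis. Gain/loss fit vs DMSO baseline.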

[10] = ATG_TAL_CIS: Attagene CIS-FACTORIAL HepG2 Assay for human TAL Basal Promoter (AID 2282966); conditions: HepG2 Attagene cis-factorial TAL promoter reporter; actives raise or lower the signal;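 also: background control endpoint measuring basal TAL promoter reporter mRNA not a specific factor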
Summary of the method: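 Background-control endpoint: basal TAL promoter reporter transcripts in transiently transfected HepG2, measured 24 h after dosing. Read-out by RT-PCR with fluorescent primer extension and capillary electrophoresis; gain or loss of signal fitted relative to DMSO.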

[11] = ATG_TGFb_CIS: Attagene CIS-FACTORIAL HepG2 Assay for human Transforming Growth Factor (TGF) (AID 2282967); conditions: HepG2 Attagene CIS TGFb reporter, mRNA transcription; actives raise or lower the signal
Summary of the method: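 Readout: fluorescently labeled reporter cDNA fragments resolved by capillary electrophoresis after RT-PCR. Transfected HepG2 cells dosed for 24 h; endogenous TF activity at TGFB1-linked cis element; gain or loss fitted relative to DMSO.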

[12] = ATG_VDRE_CIS: Attagene CIS-FACTORIAL HepG2 Assay for human Vitamin D Receptor Element (VDRE) (AID 2282968); conditions: HepG2 VDRE cis-reporter transcription, actives raise or lower the signal
Summary of the method: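 Transient MRTU transfection of HepG2, 24 h compound exposure. Readout: reporter transcripts via RT-PCR and capillary electrophoresis, fluorescence. Bidirectional fit vs DMSO.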

[13] = target: Nuclear receptor subfamily 1 group I member 3 (Homo sapiens) (UniProt Q14994); assay: ATG_CAR_TRANS: Attagene TRANS-FACTORIAL HepG2 Assay for human Constitutive Androstane Receptor (CAR) (AID 2282969; active = hit-call score of the fitted dose curve at least 0.9, where 1 is the maximum;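 also: activators raise reporter mRNA above DMSO so AC50 marks induction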); conditions: HepG2 Attagene TRANS-FACTORIAL CAR reporter
Summary of the method: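 Transiently transfected HepG2, multiplex TRANS reporters (CAR-Gal4 chimera driving GAL4-UAS reporter). 24 h dosing. Readout: reporter transcript by RT-PCR + capillary electrophoresis, fluorescence intensity; positive direction vs DMSO.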

[14] = target: Steroid hormone receptor ERR1 (Homo sapiens) (UniProt P11474); assay: ATG_ERRa_TRANS: Attagene TRANS-FACTORIAL HepG2 Assay for human Estrogen-Related Receptor alpha (ERRa) (AID 2282971; active = hit-call score of the fitted dose curve at least 0.9, where 1 is the maximum); conditions: HepG2 Attagene TRANS reporter, ERRa transactivation
Summary of the method: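 Reporter transcripts from ERRa-Gal4 chimera activity measured in transiently transfected human HepG2 cells 24 hours after dosing, using RT-PCR with 6-FAM primer extension, HpaI digestion and capillary electrophoresis; DMSO is baseline.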

[15] = target: X-box-binding protein 1 (Homo sapiens) (UniProt P17861); assay: ATG_Xbp1_CIS: Attagene CIS-FACTORIAL HepG2 Assay for human X-box Binding Protein 1 (XBP1) (AID 2282972); conditions: HepG2 XBP1 cis-element reporter, Attagene multiplex; actives raise or lower the signal
Summary of the method: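 Human hepatoma HepG2, cis-element reporter system, 24 h treatment; mRNA quantified by RT-PCR/CE fluorescence; fit relative to DMSO.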

[16] = ATG_M_19_TRANS: Attagene TRANS-FACTORIAL HepG2 Assay for M19 Transcription Factor (Internal Marker) (AID 2282974; active = hit-call score of the fitted dose curve at least 0.9, where 1 is the maximum); conditions: HepG2 Attagene TRANS-FACTORIAL M19 internal marker reporter
Summary of the method: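 Using RT-PCR and capillary electrophoresis, reporter mRNA from transiently transfected human HepG2 cells was quantified following 24 h exposure; activity was fitted in the positive direction against DMSO.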

[17] = ATG_GAL4_TRANS: Attagene TRANS-FACTORIAL HepG2 Assay for GAL4 (Internal Marker) (AID 2282976; active = hit-call score of the fitted dose curve at least 0.9, where 1 is the maximum); conditions: HepG2 Attagene TRANS GAL4 internal marker reporter
Summary of the method: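 In transfected human HepG2 liver cells dosed 24 h, GAL4 reporter mRNA serves as a baseline marker. Detection by RT-PCR with fluorescent capillary electrophoresis, activity fitted upward relative to DMSO.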

[18] = ATG_RORE_CIS: Attagene CIS-FACTORIAL HepG2 Assay for human RAR-related Orphan Receptor Element (RORE) (AID 2282959); conditions: HepG2 Attagene cis-factorial RORE reporter, mRNA; actives raise or lower the signal
Summary of the method: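 Transiently transfected HepG2 reporter cells were treated 24 h. Reporter transcripts were detected by RT-PCR and capillary electrophoresis, with bidirectional fitting against DMSO.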

[19] = target: Estrogen receptor (Homo sapiens) (UniProt P03372); assay: ATG_ERa_TRANS: Attagene TRANS-FACTORIAL HepG2 Assay for human Estrogen Receptor alpha (ERa) (AID 2282970; active = hit-call score of the fitted dose curve at least 0.9, where 1 is the maximum); conditions: HepG2 Attagene TRANS ERa GAL4 reporter, mRNA
Summary of the method: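 Reporter transcripts were measured 24 h after dosing by RT-PCR with fluorescent primer extension and capillary electrophoresis. The system is transiently transfected HepG2 expressing exogenous NR-Gal4 chimeras driving GAL4-UAS reporters; DMSO is the baseline.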

[20] = target: Paired box protein Pax-6 (Homo sapiens) (UniProt P26367); assay: ATG_Pax6_CIS: Attagene CIS-FACTORIAL HepG2 Assay for human Paired Box 6 (PAX6) (AID 2282956); conditions: HepG2 CIS-FACTORIAL PAX6 reporter transcription, RNA readout; actives raise or lower the signal
Summary of the method: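 Values derive from bidirectional curve fitting of reporter mRNA signal relative to DMSO. HepG2 cells bearing transfected cis-regulated MRTUs were exposed for 24 h; transcripts were read by RT-PCR and capillary electrophoresis.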

Measured: AC50

Sequence of Estrogen receptor (Homo sapiens) (P03372 whole entry, looked up, the tested form may be a part): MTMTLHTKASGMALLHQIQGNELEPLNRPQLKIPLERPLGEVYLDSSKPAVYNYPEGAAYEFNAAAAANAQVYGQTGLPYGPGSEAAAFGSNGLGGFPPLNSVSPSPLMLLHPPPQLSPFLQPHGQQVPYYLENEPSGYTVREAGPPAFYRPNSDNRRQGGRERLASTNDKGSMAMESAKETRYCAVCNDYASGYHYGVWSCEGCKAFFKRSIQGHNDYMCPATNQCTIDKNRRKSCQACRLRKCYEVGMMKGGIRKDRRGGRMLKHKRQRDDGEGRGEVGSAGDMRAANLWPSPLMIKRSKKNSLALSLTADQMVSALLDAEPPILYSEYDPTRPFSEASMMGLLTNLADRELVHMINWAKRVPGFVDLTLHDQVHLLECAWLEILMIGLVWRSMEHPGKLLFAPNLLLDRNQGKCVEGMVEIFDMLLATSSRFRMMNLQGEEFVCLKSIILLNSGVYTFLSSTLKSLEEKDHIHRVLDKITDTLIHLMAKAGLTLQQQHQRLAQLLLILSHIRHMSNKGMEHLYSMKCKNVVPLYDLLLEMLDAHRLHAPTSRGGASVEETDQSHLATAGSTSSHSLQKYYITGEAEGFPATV
Sequence of Transcription factor Sp1 (Homo sapiens) (P08047 whole entry, looked up, the tested form may be a part): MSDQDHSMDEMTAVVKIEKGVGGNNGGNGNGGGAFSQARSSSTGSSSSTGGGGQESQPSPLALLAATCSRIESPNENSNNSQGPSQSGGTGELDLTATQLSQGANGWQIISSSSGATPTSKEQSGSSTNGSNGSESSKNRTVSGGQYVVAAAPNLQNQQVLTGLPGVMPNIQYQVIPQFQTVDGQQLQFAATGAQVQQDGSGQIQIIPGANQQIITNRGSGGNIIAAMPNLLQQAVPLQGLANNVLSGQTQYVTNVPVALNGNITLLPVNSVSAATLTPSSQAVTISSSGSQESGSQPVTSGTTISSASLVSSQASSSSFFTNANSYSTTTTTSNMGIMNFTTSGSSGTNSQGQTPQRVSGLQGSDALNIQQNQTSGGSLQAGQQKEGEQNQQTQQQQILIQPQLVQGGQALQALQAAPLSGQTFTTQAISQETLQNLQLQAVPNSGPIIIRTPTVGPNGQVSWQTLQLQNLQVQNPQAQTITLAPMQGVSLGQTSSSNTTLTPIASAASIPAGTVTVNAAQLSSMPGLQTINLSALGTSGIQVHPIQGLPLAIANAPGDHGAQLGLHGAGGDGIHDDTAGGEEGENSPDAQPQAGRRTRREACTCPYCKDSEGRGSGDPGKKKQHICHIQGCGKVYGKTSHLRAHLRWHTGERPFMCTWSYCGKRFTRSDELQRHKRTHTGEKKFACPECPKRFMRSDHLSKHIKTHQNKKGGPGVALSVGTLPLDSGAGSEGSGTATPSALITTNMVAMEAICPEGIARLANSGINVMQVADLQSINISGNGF
Sequence of Steroid hormone receptor ERR1 (Homo sapiens) (P11474 whole entry, looked up, the tested form may be a part): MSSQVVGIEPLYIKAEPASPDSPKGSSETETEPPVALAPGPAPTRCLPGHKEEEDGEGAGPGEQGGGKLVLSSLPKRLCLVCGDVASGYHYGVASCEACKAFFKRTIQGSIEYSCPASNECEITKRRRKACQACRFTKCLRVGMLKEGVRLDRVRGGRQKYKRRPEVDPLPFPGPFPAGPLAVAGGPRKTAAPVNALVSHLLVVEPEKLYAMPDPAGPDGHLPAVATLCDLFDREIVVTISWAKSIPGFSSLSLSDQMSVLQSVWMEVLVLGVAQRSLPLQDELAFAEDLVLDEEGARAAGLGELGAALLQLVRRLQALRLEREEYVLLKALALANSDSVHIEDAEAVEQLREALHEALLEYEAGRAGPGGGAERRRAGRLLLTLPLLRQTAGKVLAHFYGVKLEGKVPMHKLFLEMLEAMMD
Sequence of Signal transducer and activator of transcription 3 (Homo sapiens) (P40763 whole entry, looked up, the tested form may be a part): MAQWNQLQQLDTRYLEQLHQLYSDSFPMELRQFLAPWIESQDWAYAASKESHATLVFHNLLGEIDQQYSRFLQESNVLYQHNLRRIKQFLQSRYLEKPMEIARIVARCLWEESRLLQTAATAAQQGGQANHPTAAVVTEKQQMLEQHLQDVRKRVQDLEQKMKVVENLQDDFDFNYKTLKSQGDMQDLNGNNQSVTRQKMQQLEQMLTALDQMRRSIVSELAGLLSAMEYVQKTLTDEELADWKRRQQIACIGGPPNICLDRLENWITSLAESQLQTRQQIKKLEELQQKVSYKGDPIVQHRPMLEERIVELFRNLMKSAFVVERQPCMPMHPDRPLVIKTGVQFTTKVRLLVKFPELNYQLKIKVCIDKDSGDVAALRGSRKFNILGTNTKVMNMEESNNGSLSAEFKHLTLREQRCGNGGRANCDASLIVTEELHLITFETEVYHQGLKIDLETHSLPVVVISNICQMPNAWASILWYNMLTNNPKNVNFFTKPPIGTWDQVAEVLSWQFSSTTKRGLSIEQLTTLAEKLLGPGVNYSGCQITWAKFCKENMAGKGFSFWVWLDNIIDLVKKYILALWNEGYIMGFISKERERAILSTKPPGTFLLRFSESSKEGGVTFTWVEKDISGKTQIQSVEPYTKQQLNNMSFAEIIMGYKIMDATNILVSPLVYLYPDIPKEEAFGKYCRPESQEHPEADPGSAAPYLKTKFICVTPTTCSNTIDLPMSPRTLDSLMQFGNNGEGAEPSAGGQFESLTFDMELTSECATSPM
Sequence of X-box-binding protein 1 (Homo sapiens) (P17861 whole entry, looked up): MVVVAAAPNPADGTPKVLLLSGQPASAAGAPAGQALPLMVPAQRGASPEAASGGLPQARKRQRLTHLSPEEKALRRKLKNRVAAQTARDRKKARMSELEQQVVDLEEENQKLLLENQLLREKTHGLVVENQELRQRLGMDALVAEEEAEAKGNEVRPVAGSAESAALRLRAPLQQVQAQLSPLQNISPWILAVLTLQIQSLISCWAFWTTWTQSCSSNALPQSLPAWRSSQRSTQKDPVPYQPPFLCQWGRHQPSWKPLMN
Sequence of Paired box protein Pax-6 (Homo sapiens) (P26367 whole entry, looked up): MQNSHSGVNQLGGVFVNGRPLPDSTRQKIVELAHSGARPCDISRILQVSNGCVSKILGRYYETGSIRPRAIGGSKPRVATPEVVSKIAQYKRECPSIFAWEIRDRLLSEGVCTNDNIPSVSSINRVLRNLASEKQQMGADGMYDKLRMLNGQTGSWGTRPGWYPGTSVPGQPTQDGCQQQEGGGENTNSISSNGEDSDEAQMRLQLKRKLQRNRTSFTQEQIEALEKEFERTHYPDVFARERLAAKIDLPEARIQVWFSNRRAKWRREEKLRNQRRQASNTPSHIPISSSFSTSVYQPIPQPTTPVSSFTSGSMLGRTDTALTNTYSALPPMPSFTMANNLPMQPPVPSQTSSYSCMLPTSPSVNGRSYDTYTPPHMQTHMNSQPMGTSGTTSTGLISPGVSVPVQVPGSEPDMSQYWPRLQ
Sequence of Nuclear receptor subfamily 1 group I member 3 (Homo sapiens) (Q14994 whole entry, looked up, the tested form may be a part): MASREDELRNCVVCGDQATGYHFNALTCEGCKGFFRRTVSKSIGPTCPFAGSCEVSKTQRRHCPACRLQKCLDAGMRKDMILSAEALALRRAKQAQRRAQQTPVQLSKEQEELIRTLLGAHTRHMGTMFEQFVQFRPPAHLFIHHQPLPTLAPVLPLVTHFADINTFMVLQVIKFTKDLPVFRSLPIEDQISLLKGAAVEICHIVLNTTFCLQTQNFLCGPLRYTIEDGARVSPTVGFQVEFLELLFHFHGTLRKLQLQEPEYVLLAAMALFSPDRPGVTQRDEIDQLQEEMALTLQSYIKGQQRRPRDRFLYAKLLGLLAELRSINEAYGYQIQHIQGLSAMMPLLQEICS

COc1nc(C)nc(NC(=O)NS(=O)(=O)c2ccccc2OCCCl)n1
active: [2] 34.2 µM and 5.58 µM
not listed: [18] | [19] | [20]
inactive: all other assays above

CC(C)(C)[C@@H](O)[C@@H](Cc1ccc(Cl)cc1)n1cncn1
active: [2] 13.5 µM | [12] 14 µM
not listed: [1] | [13] | [14] | [16] | [17] | [19] | [20]
inactive: all other assays above

S=C([S-])NCCNC(=S)[S-].[Mn+2]
not listed: [1] | [3] | [13] | [14] | [17] | [18] | [19] | [20]
inactive: all other assays above

CC1(C)C(C=C(Cl)Cl)C1C(=O)OCc1cccc(Oc2ccccc2)c1 (stereo not given)
active: [2] 7.62 µM | [12] 10 µM | [19] 25.9 µM
not listed: [3] | [14] | [20]
inactive: all other assays above

CCOC(=O)[C@H](C)Oc1ccc(Oc2nc3ccc(Cl)cc3o2)cc1
active: [3] 50 µM
not listed: [14] | [17] | [18] | [19] | [20]
inactive: all other assays above

CCCCC(CC)CN1C(=O)C2C3C=CC(C3)C2C1=O (stereo not given)
active: [1] 50 µM | [2] 3.79 µM | [3] 50 µM | [12] 23.8 µM | [19] 50 µM
not listed: [18] | [20]
inactive: all other assays above

CCN(CC)C(=O)c1cccc(C)c1
active: [2] 40.2 µM
inactive: [2] | [3] | [18] | [4] | [5] | [6] | [7] | [8] | [9] | [10] | [11] | [12] | [19] | [14] | [15] | [16] | [17]

CC(=O)[C@H]1CC[C@H]2[C@@H]3CCC4=CC(=O)CC[C@]4(C)[C@H]3CC[C@]12C
active: [20] 24.6 µM | [2] 4.83 µM [middle of 4 runs] | [6] 33.4 µM [middle of 4 runs] | [7] 180 µM | [10] 177 µM | [12] 26.5 µM [middle of 4 runs] | [17] 158 µM
inactive: [20] | [3] | [4] | [5] | [7] | [8] | [9] | [10] | [11] | [14] | [15] | [16] | [17]

CCCN(CCC)C(=O)SCC
not listed: [3] | [14] | [17] | [18] | [20]
inactive: all other assays above

From PubChem BioAssay (EPA / NIEHS)
